Source: PubChem BioAssay (NCI)
This is part of a sample that, as a whole, favours compounds with a hit. Of some 83,000 tested, about 20% had one in any assay.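 Growth was measured after 48 h exposure to one concentration of compound in 96-well plates. Values under 10 count as active.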 A number with no mark means an inactive call. Activity calls are given as the source filed them.

Columns and labels:
Experiment in all cases: NCI-60 one-dose screen, 48 h (100 = growth as untreated, 0 = no growth, -100 = all killed)
SR leukemia = details: 10 µM unless noted
RPMI-8226 leukemia = details: 10 µM unless noted
OVCAR-8 ovarian = details: 10 µM unless noted
OVCAR-5 ovarian = details: 10 µM unless noted
OVCAR-4 ovarian = details: 10 µM unless noted
SK-OV-3 ovarian = details: 10 µM unless noted
IGROV1 ovarian = details: 10 µM unless noted
OVCAR-3 ovarian = details: 10 µM unless noted
HS 578T breast = details: 10 µM
NCI/ADR-RES ovarian = details: 10 µM unless noted

| Compound | growth (SR leukemia) | growth (RPMI-8226 leukemia) | growth (OVCAR-8 ovarian) | growth (OVCAR-5 ovarian) | growth (OVCAR-4 ovarian) | growth (SK-OV-3 ovarian) | growth (IGROV1 ovarian) | growth (OVCAR-3 ovarian) | growth (HS 578T breast) | growth (NCI/ADR-RES ovarian) |
| --- | --- | --- | --- | --- | --- | --- | --- | --- | --- | --- |
| COCCOCCOCc1n(Cc2ccc3ccccc3n2)c2ccccc2[n+]1Cc1ccc2ccccc2c1 | -37.1% (active) | -30.3% (active) | 9.25% (active) | 14.7% | 9.99% (active) | -6.91% (active) | -9.44% (active) | 1.01% (active) | 20.3% | 98.9% |
| C#CC[C@@H]1C[C@]2(C)[C@H]3CC[C@@H]4[C@H]5C(C(=C)C)CC[C@]5(C(=O)NCCCCCCCCN)CC[C@@]4(C)[C@]3(C)CC[C@H]2C(C)(C)[C@H]1OC(C)=O (stereo partly specified) | -16% (active) | 0.0796% (active) | 91.3% | 108% | 45.9% | 124% | 85.7% | 55.4% | 109% | 93.8% |
| O=C(Nc1ccc(Oc2ccc(Nc3nc4ccccc4s3)cc2)cc1)Nc1ccc(Cl)c(C(F)(F)F)c1 | 0.688% (active) | -19.5% (active) | 6.28% (active) | 23.6% | 17.7% | 12.1% | 17% | -3.18% (active) | 7.39% (active) | 5% (active) |
| CCOC(CN1CCN(CC(C)C(=O)c2ccccc2)CC1)c1ccccc1 (stereo unspecified) | 99.3% | 88.8% | 104% | 110% | 93.4% | 105% | 104% | 112% | 115% | 106% |
| O=C(C=P(c1ccccc1)(c1ccccc1)c1ccccc1)CCl | 3.51% (active) | -19.2% (active) | -37.1% (active) | 1.7% (active) | -37.3% (active) | 24.6% | -69.5% (active) | -85.1% (active) | 18.6% | -27% (active) |
| Nc1nc(N)c2c(n1)NC(c1sc(Cl)nc1Cl)CC(c1ccc3c(c1)OCO3)=N2 (stereo unspecified) | 17.1% | 27.1% | 40.5% | 66.3% | 86% | 17.4% | 34.2% | 10.4% | 10.8% |  |
| Fc1cnccc1-c1nc2ccc3[nH]ncc3c2c2c1CCCC2 | 34.1% | 37.6% | 30.2% | 45.2% | 48.9% | -21.2% (active) | 12.1% | 30.4% | 10.8% | 32.3% |
| O=C1c2ccccc2C(=O)c2c1oc1ccc3ccccc3c21 | 60.8% | 75.9% | 88.2% | 130% | 34.1% | 114% | 80.2% | 39.4% | 85.7% | 79.4% |
| CC(=O)Nc1ccc(Cl)cc1Cl | 44.3% | 121% | 97.6% | 102% | 105% | 108% | 60.8% | 118% | 178% | 115% |
| CC(=O)c1nn(-c2ccccc2)/c(=N\N=C\c2coc3ccc(F)cc3c2=O)s1 | 96.2% | 91.9% | 107% | 110% | 108% | 98.9% | 87.2% | 111% | 95.1% | 104% |
| COc1ccc(-c2oc(=O)ccc2-c2cc(OC)c(OC)c(OC)c2)cc1F | 7.57% (active) | 80.8% | 79.9% | 69.2% | 105% | 106% | 80.4% | 107% | 86.4% | 57.9% |
| CCN(CC)CCCC(C)Nc1cnc(C(=O)Nc2cc(C)cc3cccnc23)cn1 (stereo unspecified) | 81.9% | 78% | 86.9% | 97.6% | 58.8% | 104% | 68.7% | 20.5% | 79.9% | 92.7% |
| O=C(/C=C/c1cn(-c2ccccc2)nc1-c1cccc(Nc2ccnc3cc(Cl)ccc23)c1)c1ccc2c(c1)OCO2 | 8.67% (active) | 59.2% | 91.9% | 106% | 143% | 113% | 96.8% | 117% | 105% |  |
| Cc1ccc2oc(=O)cc(-c3nc4ccc([N+](=O)[O-])cc4[nH]3)c2c1 | 83% | 30.9% | 55.6% | 98.3% | 31.3% | 79.4% | 70.6% | 43.5% | 63.9% | 20.9% |
| COc1cc(C2CC(c3cccc(Nc4ccnc5cc(Cl)ccc45)c3)=NN2c2ccccc2)cc(OC)c1OC (stereo unspecified) | 52.7% | 53.1% | 69.6% | 99.8% | 124% | 101% | 76.4% | 90.6% | 63.6% |  |
| COc1cc2c(cc1OC)C(=O)C(Br)CC2 (stereo unspecified) | 19.8% | 20.6% | 33% | 73.7% | 52.7% | 83.2% | 41.7% | 38.9% | 88.8% |  |
| O=Cc1ccc2nc(C(Cl)(Cl)Cl)ccc2c1 | 93.2% | 93.7% | 107% | 108% | 110% | 90.5% | 93.1% | 103% | 102% | 105% |
| Cc1ccc(NC(=O)c2[nH]c(SCCN(C)C)nc2-c2ccc(F)cc2)cc1Nc1ccc2ncn(C)c(=O)c2c1 | -24.9% (active) | 40.8% | 70% | 42.6% | 70.8% | 88.4% | 39.8% | 78.9% | 60.6% | 93.2% |
| Cc1cc(C)cc(NC(=O)Cn2nncc2CN2C(=O)CSC2=O)c1 | 118% | 110% | 101% | 110% | 106% | 92.5% | 110% | 110% | 89.5% | 96.3% |
| CCCc1cc2c(cc1CN(Cc1cc3c(cc1CCC)OCO3)C(=N)OCC)OCO2 | 91.2% | 55.2% | 82.4% | 98.9% | 77.9% | 92.7% | 63.3% | 69.1% | 73.1% | 91.2% |
| Clc1ccc(Nc2ncnc3c2sc2ncccc23)cc1 | 10.4% | 38.2% | 12.2% | 58.2% | 85.4% | 28.6% | 66.2% | 56.6% | 86.8% | 19.1% |
| COc1ccc(Nc2ncccc2C(=O)NCc2cn(Cc3cc(OC)cc(OC)c3)nn2)cc1 | 84.8% | 99.8% | 97.6% | 106% | 98% | 98.7% | 113% | 96.5% | 86.2% | 89.7% |
| COc1ccc(-c2[nH]nc(N)c2-c2cc(OC)c(OC)c(OC)c2)cc1 | -23.7% (active) | -8.96% (active) | 7.81% (active) | 38.8% | 64.2% | 4.97% (active) | 1.08% (active) | -28.3% (active) | 25.6% | -9.45% (active) |
| CC1(C)C(N(O)C(=O)Nc2ccc(Cl)cc2)N(c2ccc(Cl)cc2)C(=O)N1CC(=O)N/N=C/C=C/c1ccc([N+](=O)[O-])o1 (stereo unspecified) | -13.1% (active) | -23.7% (active) | 3.32% (active) | 6.4% (active) | 14.9% | 57.8% | -5.58% (active) | -26.8% (active) | -11.4% (active) | 95% |
| C/C(=N\OC(=O)Nc1ccccc1)c1ccccc1 | 81.5% | 99.1% | 106% | 98.4% | 92.9% | 115% | 106% | 108% | 85.1% | 107% |
| O=C(OCc1ccc2c(Br)cc(Br)c(O)c2n1)c1cc2ccccc2[nH]1 | 3.2% (active) | -25.2% (active) | -23.7% (active) | -85.4% (active) | -21.2% (active) | 68.8% | -91.5% (active) | -80.8% (active) | -4.51% (active) | -55.2% (active) |
| CCN(CC)CCCCCCCNc1cc(OC)cc2c(C)ccnc12 | 73.2% | 68.9% | 67.2% | 97.5% | 21.1% | 94.9% | 52.6% | 20.6% | 72.4% | 78.6% |
